Experimental data from the supplement of paper PMC6555819.

Legend:
Test in all cases: PBM binding z-score (relative to random genomic background probes); higher = stronger binding; sequences stand for … in GC…GCGATTGACAGCGTAGAATGAAGG
[1] = test system: PPARg:RXRa DBDmut IVT, anti-RXR (DBD mutation: RXRa K156A/R161A, NR concentration 270 nM, RXRa partner concentration 90 nM)
In short: (§1)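 Custom Agilent 4×180K protein-binding microarrays carried double-stranded probes, each with a 34-nt variable region. These regions held direct-repeat seeds, single-nucleotide variants, half-site ablations and random human genomic background sequences. Ligand-free nuclear receptor dimers were incubated on the arrays for 1 h, antibodies against each partner (one per run) detected binding, and scanned fluorescence was regression-normalized. Binding z-scores take the random background probes as reference.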

[2] = test system: PPARg:RXRa IVT, anti-PPARg (NR concentration 270 nM, RXRa partner concentration 90 nM)
In short: as §1

[3] = test system: PPARg DBDmut:RXRa IVT, anti-PPARg (DBD mutation: PPARg1 K132A/R137A, NR concentration 270 nM, RXRa partner concentration 90 nM)
In short: as §1

[4] = test system: PPARg DBDmut IVT, anti-PPARg (DBD mutation: PPARg1 K132A/R137A, NR concentration 270 nM)
In short: as §1

[5] = test system: PPARg homodimer (NR concentration 180 nM)
In short: as §1

[6] = test system: PXR:RXRa (NR concentration 270 nM, RXRa partner concentration 90 nM)
In short: as §1

[7] = test system: PXR homodimer (NR concentration 270 nM)
In short: as §1

[8] = test system: RARa:RXR (NR concentration 270 nM, RXRa partner concentration 90 nM)
In short: as §1

[9] = test system: RARa homodimer (NR concentration 270 nM)
In short: as §1

[10] = test system: RARb:RXRa (NR concentration 270 nM, RXRa partner concentration 90 nM)
In short: as §1

[11] = test system: RARb homodimer (NR concentration 270 nM)
In short: as §1

[12] = test system: RARg:RXRa (NR concentration 270 nM, RXRa partner concentration 90 nM)
In short: as §1

[13] = test system: RARg homodimer (NR concentration 270 nM)
In short: as §1

[14] = test system: RXRa DBDmut IVT, anti-RXR (DBD mutation: RXRa K156A/R161A, NR concentration 90 nM)
In short: as §1

[15] = test system: THRa:RXRa (NR concentration 90 nM, RXRa partner concentration 90 nM)
In short: as §1

[16] = test system: THRa homodimer (NR concentration 90 nM)
In short: as §1

[17] = test system: VDR homodimer (NR concentration 270 nM)
In short: as §1

[18] = test system: RXRa homodimer (NR concentration 180 nM)
In short: as §1

[19] = test system: VDR:RXRa (NR concentration 270 nM, RXRa partner concentration 90 nM)
In short: as §1

Sequence	PBM binding z-score [1]	PBM binding z-score [2]	PBM binding z-score [3]	PBM binding z-score [4]	PBM binding z-score [5]	PBM binding z-score [6]	PBM binding z-score [7]	PBM binding z-score [8]	PBM binding z-score [9]	PBM binding z-score [10]	PBM binding z-score [11]	PBM binding z-score [12]	PBM binding z-score [13]	PBM binding z-score [14]	PBM binding z-score [15]	PBM binding z-score [16]	PBM binding z-score [17]	PBM binding z-score [18]	PBM binding z-score [19]
TAGCCTAGGTCATGCGGGCCAGTATAGTGTCGGC	1.77	2.76	-0.107	-0.0866	0.667	1.37	-0.724	2.44	-0.846	3.66	2.89	3.98	4.4	0.813	3.02	0.858	0.814		
ACTAGTTGGTCAGCTGAGGTAACACACAATTCGG	1.07	1.11	0.194	0.609	0.0938	0.509	-0.174	1.3	-0.362	1.03	1.07	0.611	0.949	0.36	3.97	1.99	0.0871		
AGTAGCAGGCCAAGGGTCACTCAAGATTAGTCCG	0.462	3.88	-0.464	-0.976	1.7	3.19	-0.0466	4.3	0.186	3.65	3.98	4.29	3.86	0.553	2.76	0.326	1.46		
CAAACTAGGTCACGAAAGGTCAAAGCCGAATGAC	8.59	8.71	2.62	1.68	7.54	6.89	3.03	7.57	4.36	5.74	5.98	8.01	8.56	2.11	5.07	2.55	3.58		
CCTAGTTGGTCAAGCTCACACACGCTATAGGTAC	1.68	1.17	0.0557	0.393	0.772	0.179	0.39	0.432	1.68	1.14	0.906	0.632	1.12	0.623	0.136	0.545	0.614		
CCTGGCAGGCCAGGGTCACTCAAGCATTTCGCTT	-0.558	0.531	-1.01	-1.58	0.712	3.01	-0.393	3.1	-0.89	2.91	2.66	3.49	2.46	-0.63	2.96	0.655	1.3		
ATCGAACGGTCGACGAGGTGAGTATACACCGTTT	-0.724	0.667	0.31	0.651	-0.218	-0.192	-0.411	-0.0707	-0.605	0.92	0.461	0.635	1.21	-0.546	1.26	0.292	-0.356		
ATCGAAACGTCGACGAGGTGAGTATACACCGTTT	-0.306	0.572	0.364	1.43	-0.489	-0.346	-0.33	-0.0607	0.109	-0.0586	-0.247		0.527	-0.148	1.1	0.23	-0.146	0.362	-0.119
CGAACTAGGTGATTGACAGGACAGTGAATAGTAA	6.28	5.92	0.852	0.609	0.553	-0.082	0.228	0.0788	0.46	0.167	0.647		0.266	0.246	0.755	0.252	0.00262	-0.176	-0.0545
TAGCCTAGGTCAAGCGGGCCAGTATAGTGTCGGC	2.36	2.99	-0.422	-0.858	0.96	1.38	-0.618	2.42	-0.521	4.04	3.29	4.34	5.14	0.428	2.9	0.702	-0.353		
GATAGTTGGTCAGTAAAAGGTCACACACCGGTCG	1	3.26	0.61	0.944	4.23	4.92	1.52	5.65	3.2	4.42	5.36	5.32	4.96	0.579	3.59	1.91	2.12		
CGTCAAAGTTCAAGGCAACGTAACAGAAAGCAGC	0.106	1.35	-0.0637	0.203	2.24	3.56	1.41	2.87	0.477	4.98	3.41	5.02	6.02	3.97	1.72	-0.246	2.61		
GCTAGTGGGTCAGTAAAAGGTCACACACCGGTCG	6.37	6.63	1.17	1.14	6.87	5.62	1.8	7.01	2.96	5.12	5.72		6.65	0.518	4.09	1.66	2.18	6.21	4.9
ACTAGTTGGTCACCTGAGGTCACACACAATTCGG	2.55	3.78	1.79	1.35	4.91	6.25	3.12	5.48	2.94	3.91	4.6	4.66	4.96	1.53	5.34	5.66	5.13		
GATACGGGGTCAGCTAGAGGCCAGAGTATGGAAA	3.12	4.66	1.44	0.481	4.42	5.75	0.6	6.84	0.888	5.15	4.12		6.6	3.39	4.28	1.14	2.68	7.4	5.72
TCTAGTTGGTCGCGGAGGTCACACACGACGGGTA	1.54	2.37	0.402	0.328	2.9	4.16	1.42	4.39	1.29	3.38	3.92	3.94	3.62	0.932	3.45	2.74	2.63		
TGAATGAGGTCAAAGATCAGGGAACGTGGCGTCG	5.48	6.25	2.11	0.903	2.17	5.41	1.74	6.5	1.38	4.99	3.65	6.3	6.16	4.12	4.33	3.06	4.68		
TCTCGGAGGACACGAAGGTCAGCGCTTTCCAGAG	1.48	1.41	-0.389	-0.884	2.23	2.49	0.985	3.06	0.313	3.95	3.93		4.24	0.82	3.23	1.21	1.46	2.38	2.35
CCTACTGTGCCATTCAGAGGTCATTGATCATATG	3.76	3.54	0.945	0.536	2.73	4.89	2.63	4.4	1.62	3.08	4.39	4.2	2.75	1.79	3.38	2.43	3.56		
TGGCCTAGGTCATGCGGGCCAGTATAGTGTCGGC	1.03	2.44	-0.76	-1.48	0.35	1.12	-0.591	2.07	-0.739	3.53	2.85		4.45	-0.03	2.68	0.284	0.128	3.03	
GCTGCTAGGTCATGTTGGTCAGCTAACGGGTACG	4.28	3.3	0.275	1.15	2.55	1.49	-0.31	2.42	0.287	3.69	3.21		4.33	1.85	2.83	1.39	1.44	2.51	
AGCGAAAGGTCGAAGGTGAGTATACCCACCCGAA	0.0438	2.06	0.39	-0.438	1.16	2.97	-0.17	4.28	0.406	3.6	2.44		4.05	0.876	2.04	-0.329	0.312	5.09	
CCTCGGAGGACAACCGGAGGTCAGAGCTGCCAGA	-0.468	0.238	-0.802	-1.28	1.17	2.33	0.578	2.46	0.0885	2.98	3.53		3.47	0.243	3.14	1.3	1.41	1.86	
CCTAGCAGGCCAGGTTCACTCAAGCATTTCGCTT	0.866	-0.316	-1.77	-0.982	-0.179	0.776	0.391	0.488	-0.298	0.579	0.543		0.106	2.28	0.5	0.0438	3.42	0.844	2.09
GATACAGGGTCAGCTAGAGGGCAGAGTATGGAAA	1.36	2.69	1.37	0.18	4.2	4.38	0.747	5.63	1.68	4.51	4.04		5.53	1.71	3.18	1.05	1.68	4.61	
ATCGAATGGTCGAGGTGAGTATAGAGAAAGGGAA	-0.483	0.658	1.03	0.73	0.372	-0.283	0.0857	0.0342	0.112	0.541	0.319		0.76	-0.577	0.936	0.55	-0.57	0.118	
ATCTCTAGGTAACAAGGTCAGTGAAAGAGAGGAC	4.43	4.75	1.63	1.14	2.4	1.98	1.12	2.3	1.5	3.07	3.49		3.28	0.451	3.07	2.37	1.78	2.26	2.12
CGTCCGAGGTCAATGCTAGGTCAGTGAAAGCATT	3.56	4.42	-0.103	-0.0468	4.53	5.62	2.14	6.71	0.652	5.17	4.93		6.71	4.03	4.6	2.97	4.57	6.61	5.63
